# This is part of a sample that, as a whole, favours compounds with a hit. Of some 83,000 tested, about 20% had one in any assay.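 For each line, cells grew in 96-well plates with the test compound present at a single concentration for 48 hours.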 The source made the active and inactive calls. Rule for the calls: active = growth percent below 10; inactive = the rest.
# Tested on: HL-60(TB) leukemia
# Assay: NCI-60 one-dose screen, 48 h (100 = growth as untreated, 0 = no growth, -100 = all killed)
# Conditions: 10 µM unless noted
row,SMILES,growth
1,C#C[C@]1(O)CC[C@H]2[C@@H]3CC=C4c5sc(-c6ccc([N+](=O)[O-])cc6)nc5CC[C@]4(C)[C@H]3CC[C@@]21C,23.7% (inactive)
2,O=c1oc2ccccc2cc1-c1csc(N=Nc2c(O)[nH]c3ccc(Br)cc23)n1,99% (inactive)
3,CCCCCCCCc1cccc(CC(=O)Nc2ccc(C)cc2C(=O)O)c1,33.5% [25 µM] (inactive)
4,CC(C)(C)C(=O)C1CC(C#N)=C2C=Cc3c(ccc4ccccc34)N21 (configuration not stated),108% (inactive)
5,Cc1ccc(S(=O)(=O)c2nc(S(=O)(=O)c3ccc(C)cc3)c(N3CCN(C)CC3)s2)cc1,17.8% (inactive)
6,CCCn1c(NC(=O)c2cccc(C(N)=O)c2)nc2ccc(CN3CCCCC3)cc21,72.9% (inactive)
7,Cc1ccc(N=Nc2c(N)nn3c(-c4cc5cc(Br)ccc5oc4=O)ccnc23)cc1,83.2% (inactive)

# Source: PubChem BioAssay (NCI)
